LmPK inhibitor – qHTS Assay for Inhibitors of Leishmania Mexicana Pyruvate Kinase (LmPK) | Q27686 | purified LmPK, Kinase-Glo ATP luminescence, 1 h | Potency, µM (doses to about 57.5 µM), inactives show top-dose activity change, negative = inhibition, most hits filed as inhibitors | 0.37% of 290,000 active | AID 1721, 2009; active means well fitted curve in the direction sought with a large enough effect; an effect the other way counts as inactive or inconclusive; further: potency means the concentration at half of the fitted maximal effect; on the % scale 0 is the no-effect control and ±100 the full control effect
Target sequence (Q27686 whole entry, looked up): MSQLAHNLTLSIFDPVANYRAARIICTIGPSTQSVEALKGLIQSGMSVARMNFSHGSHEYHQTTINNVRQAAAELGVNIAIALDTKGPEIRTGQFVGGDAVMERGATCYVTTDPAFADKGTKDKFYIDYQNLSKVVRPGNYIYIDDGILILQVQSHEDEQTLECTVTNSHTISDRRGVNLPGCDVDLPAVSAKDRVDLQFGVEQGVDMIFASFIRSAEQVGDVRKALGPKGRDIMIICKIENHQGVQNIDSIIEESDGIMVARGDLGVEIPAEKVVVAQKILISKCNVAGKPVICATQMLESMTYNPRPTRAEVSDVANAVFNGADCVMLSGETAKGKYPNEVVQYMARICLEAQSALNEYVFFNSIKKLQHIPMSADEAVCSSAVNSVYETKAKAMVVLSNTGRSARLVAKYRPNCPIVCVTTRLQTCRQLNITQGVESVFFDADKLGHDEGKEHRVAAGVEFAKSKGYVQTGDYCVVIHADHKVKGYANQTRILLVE
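0.1 nM LmPK, 0.5 mM PEP, 0.1 mM ADP; 50 mM imidazole pH 7.2, 7 mM MgCl2, 50 mM KCl; 1 h RT. Kinase-Glo luminescence readout, normalized to no-enzyme (full inhibition) and uninhibited wells.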
Cycloheximide cs – Cycloheximide Counterscreen for Small Molecule Inhibitors of Shiga Toxin. 12% of 300,000 active. cell reporter, cycloheximide protein synthesis inhibition counterscreen. max response, %; in the data active means max response mostly above about 13%, no sharp cut-off; inactive means mostly below about 14%; further: read at 38.3 µM for the half of the compounds with a filed dose; 0% is about no effect
Shiga inhibitor – A qHTS for Small Molecule Inhibitors of Shiga Toxin; inhibition, % at 38.7 µM; Vero cells, Shiga toxin protein synthesis inhibition reporter; 9.2% of 290,000 active; AID 2315, 2010; in the data active means inhibition mostly above about 28%, no sharp cut-off; inactive means mostly below about 43%; further: 0% is about no effect
SARS PLpro yeast – qHTS of Yeast-based Assay for SARS-CoV PLP; S. cerevisiae expressing SARS-CoV PLpro, growth rescue; Potency, µM (top dose mostly 32.9 µM), for inactives: at the highest dose activity, positive = growth rescue, usual class: activators; 0.19% of 330,000 active; AID 485353, 2010; further: potency means the concentration at half of the fitted maximal effect; 0% is about no effect; nearly all actives have a fitted effect of over 55% in size
TbPYK inhibitor – qHTS of Trypanosoma Brucei Inhibitors; TbPYK enzyme, Kinase-Glo Plus ATP luminescence, 45 min; 0.12% of 410,000 active; AID 624173, 2012; pyruvate kinase (Trypanosoma brucei), Q57TT1; Potency, µM (highest dose often 76.8 µM), for the others: at the top dose activity, negative = inhibition, most hits filed as inhibitors; active means well fitted curve in the direction sought with a large enough effect; an effect the other way counts as inactive or inconclusive; further: potency means the concentration at half of the fitted maximal effect; on the % scale 0 is the no-effect control and ±100 the full control effect; nearly all actives have a fitted effect of over 50% in size
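Readout: single end-point luminescence (Kinase-Glo Plus, 10 min). Reaction conditions were TbPYK/substrate plus 130 uM ADP, 45 min at RT, pH 7.2 TEA buffer. No-enzyme wells served as controls, and data were normalized before concentration-response fitting.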
NS1 inh – qHTS Assay for Inhibitors of Influenza NS1 Protein Function; Potency, µM (series often up to 46.1 µM), for the others: top-dose activity, positive = more growth; 0.4% of 270,000 active; AID 2326, 2010; further: potency means the concentration at half of the fitted maximal effect; actives are rising curves; nearly all actives have a fitted effect of over 50% in size
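Compounds were scored for reversing the slow growth caused by influenza A NS1 in S. cerevisiae, measured by optical density at 600 nm. Assay medium contained 2% galactose at pH 6.0; NS1-free yeast of the same strain were the positive control.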
Numbers without * were called inactive; ? = inconclusive; / = no result given; [ ] = another dose, or the depositor's remark. This is one part of a sample in which hits are shown more often than they occur. Unless noted, the call rests on the fitted dose curve.

SMILES	LmPK inhibitor	Cycloheximide cs	Shiga inhibitor	SARS PLpro yeast	TbPYK inhibitor	NS1 inh
COC(=O)CC(=O)CSc1nc2c(cc1C#N)CCC2	?	18*	54*	1%	-18%	/
CN(CC(=O)Nc1c(Cl)cccc1Cl)C(=O)c1ccc2ccccc2n1	/	/	/	-1%	5%	/
O=c1c2ccccc2cnn1-c1ccc(Cl)cc1	-16%	36*	93*	2%	8%	-6%
Clc1ccc(Nc2nc(-c3ccccc3)c3ccccc3n2)c(Cl)c1	/	/	/	/	2%	/
CC1CCC(NC(=O)c2ccc3c(c2)OCO3)CC1 (centres undefined)	-13%	43*	53*	1%	0%	-30%
Cc1cc(C(=O)COC(=O)c2ccccc2O)c(C)n1Cc1cccs1	?	3	-8	-1%	2%	3%
CSc1ncccc1C(=O)Nc1cc(C)ccn1	-16%	11*	18	-7%	1%	-7%
COc1ccc(C(=O)Oc2ccc3c(c2)OCO3)cc1OC	-16%	30*	75*	-3%	-9%	-14%
C/C(=C\C(=O)c1ccc(C)cc1)Nc1ccc(N2CCOCC2)cc1	-2%	1	-5	-16%	/	-7%
CN(C)C(=S)SCC(=O)NCc1ccc(F)cc1	-3%	29*	51*	0%	1%	/
O=C1CCCC(O)=C1N=Nc1ccc(C(=O)O)cc1	-13%	10	6	1%	-5%	13%
CSc1ccccc1NC(=O)c1ccc(Cl)s1	8%	30*	49	-16%	3%	-72%
Cc1ccc(C(=O)N/N=C/c2cccnc2)cc1Cl	/	/	/	/	-2%	/
C=CCOC(=O)C(=O)/C=C/c1ccc2c(c1)Cc1ccccc1-2	-2%	14*	25	-2%	-3%	2%
CCOC(=O)Cn1cnc2sc(C(=O)OC)c(C)c2c1=O	0%	11	25*	0%	-3%	2%
CC1=C(C(=O)Nc2ccccn2)C(c2ccc3c(c2)OCO3)C2=C(CC(C)(C)CC2=O)N1 (centres undefined)	-4%[11.5 µM]	16*	31	-1%	2%	/
O=C(NCc1ccccn1)C1(C(F)(F)F)C/C(=C\CCO)CCCO1 (centres undefined)	/	14	-3	/	1%	/
CSc1ccc(CCNc2ncnc3onc(-c4ccc(Cl)cc4)c23)cc1	/	/	/	/	-3%	/
CCn1nc(C(=O)NNC(=O)CCOc2cc(C)ccc2C)c2ccccc2c1=O	-1%	-6	-2	14%	-5%	1%
NC(=O)CSc1nc2sc(-c3ccccc3)cc2c(=O)n1N	-3%	26*	34	3%	1%	4%
COc1cc2c(cc1NC(=O)CCCN1C(=O)CCC1=O)oc1ccccc12	7%	36*	79*	0%	-4%	-7%
Cc1c(-c2ccccc2)c(=O)oc2c(CN3CCCC3)c(O)ccc12	/	/	/	/	-6%	/
c1ccc2c(c1)nnn2Cn1nnc2ccccc21	/	/	/	/	-1%	/
Cc1nnc(Sc2nc3ccccc3o2)c2ccccc12	-13%	26*	107	-11%	4%	-45%
Cc1nc2ccccc2c(=O)n1N	6%	-2	20	2%	-9%	-12%
CC(=O)c1ccc(N2C(=O)NC3(CCCCC3)C2=O)cc1	-7%	14*	74*	4%	0%	-28%
Cc1ccnc(NCc2cc(C)ccc2O)c1	0%	19*	/	-5%	-6%	-5%
Cc1ccc(CNC(=O)CSCc2ccccc2F)cc1	0%	39*	55	0%	2%	/
Cc1cc(N2C(=O)Cc3ccccc3C2=O)ccc1C(C)C	0%	19*	27	-3%	-1%	9%
COc1ccccc1C(NC(=O)C1CCN(CCOc2ccccc2)CC1)c1ccccn1 (centres undefined)	/	/	/	/	3%	/

Bioassay records: PubChem, National Center for Advancing Translational Sciences (NCATS)
